# Measured values published in PubChem BioAssay AID1359 (The Scripps Research Institute Molecular Screening Center, 2008).
# In all, about 220,000 compounds went through this assay and about 970 (0.44%) were called active. The entries come from a sample that favours actives as a whole. Unmarked numbers belong to inactive results. No stated cut-off is given here; in the data, active means activation above about 27%; inactive means the rest.
# Biological target: Neuropeptide Y receptor type 2 (Homo sapiens) (UniProt P49146)
# Test: human Y2 receptor positive modulation or activation – cell-based, primary screen (AID 1359);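 further: cells stimulated with NPY near EC25 plus isoproterenol at EC100; 0% = vehicle plus submaximal agonist and 100% = vehicle plus saturating agonist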
# Conditions: cells expressing NPY-Y2, potentiator/agonist read-out; at 3.6 µM; stronger effect = higher value
# Sequence of Neuropeptide Y receptor type 2 (Homo sapiens) (P49146 whole entry, looked up): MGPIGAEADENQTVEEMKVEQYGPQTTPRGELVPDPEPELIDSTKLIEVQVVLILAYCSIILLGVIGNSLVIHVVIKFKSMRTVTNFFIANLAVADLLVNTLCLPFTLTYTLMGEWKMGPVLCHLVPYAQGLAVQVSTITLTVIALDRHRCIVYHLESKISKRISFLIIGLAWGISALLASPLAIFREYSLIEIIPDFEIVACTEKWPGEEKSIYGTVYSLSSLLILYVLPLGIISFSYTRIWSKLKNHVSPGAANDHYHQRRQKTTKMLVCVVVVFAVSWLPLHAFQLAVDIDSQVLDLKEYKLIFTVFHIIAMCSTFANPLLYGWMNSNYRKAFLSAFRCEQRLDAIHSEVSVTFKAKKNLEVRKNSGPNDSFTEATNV
row,Compound,activation
1,CCN1CC2C3CCC(C)(O3)C2C1 (stereo not given),3.85%
2,CN(C)P(=S)(Nc1ccccc1)C(Cl)(Cl)Cl (stereo not given),3.95%
3,CCCCCCCCCCCCn1ccc(=N)cc1,-3.31%
4,Cn1c(O)c(C(=Nc2ccc(F)cc2)c2ccccc2)c(=O)n(C)c1=O,-10.2%
5,CC1(C)Cc2c(C#N)c(N3CCNCC3)nc(-c3ccco3)c2CS1,54.8% (active)
